Experimental data published in PubChem BioAssay (NCATS).
“And” between values parts separate entries of the source, which are not always exact repeats. Equal entries are not always repeated. A number with no mark means an inactive call. Inconclusive results are not listed. Entries that show only a call come without a potency. The source made the active and inactive calls. Unless noted, the call rests on the fitted dose curve; in most records, active means well fitted curve in the direction sought with a large enough effect; inconclusive means small, poorly fitted or top-dose-only effect, or another doubt; inactive means no such curve, though single readings can be large; an effect the other way counts as inactive or inconclusive.

How the values were obtained:
[1] = MultiTox-Fluor Cytotoxicity Assay - LYMP1-001 - Live Cells (AID 947)
[2] = MultiTox-Fluor Cytotoxicity Assay - LYMP1-002 - Dead Cells (AID 960); further: nearly all actives have a fitted effect of over 60% in size
Procedure, shortened: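 Human lymphoblastoid cells (LYMP1-002), 2500/well in complete medium, were exposed to compounds for 16 hr at 37 C. Dead-cell protease activity was read as bis-AAF-R110 fluorescence (Ex/Em 485/520), normalized to DMSO and 15 uM tetraoctylammonium bromide; AC50 from Hill fits.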

[3] = Cell Viability - LYMP2-009 (AID 968); further: series mostly up to about 92 µM; nearly all actives have a fitted effect of over 55% in size
[4] = Cell Viability - LYMP2-024 (AID 988); further: nearly all actives have a fitted effect of over 60% in size; further: potency means the concentration at half of the fitted maximal effect
Procedure, shortened: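 Human lymphoblastoid cells (2500/well) in complete medium were preincubated 5 hr at 37 C, then exposed to compounds for 24 hr at 37 C. Intracellular ATP was read by CellTiter-Glo luminescence; AC50 from Hill-equation fits of concentration-response data.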

[5] = target: Estrogen receptor (Homo sapiens) (UniProt P03372); assay: qHTS assay for small molecule antagonists of estrogen receptor alpha signaling (AID 588513; active means well fitted curve in the direction sought with a large enough effect in the signal ratio, with a control signal flat, not every such curve was filed as active; the % refers to the signal ratio)
Chain of Estrogen receptor (Homo sapiens) (P03372 whole entry, looked up): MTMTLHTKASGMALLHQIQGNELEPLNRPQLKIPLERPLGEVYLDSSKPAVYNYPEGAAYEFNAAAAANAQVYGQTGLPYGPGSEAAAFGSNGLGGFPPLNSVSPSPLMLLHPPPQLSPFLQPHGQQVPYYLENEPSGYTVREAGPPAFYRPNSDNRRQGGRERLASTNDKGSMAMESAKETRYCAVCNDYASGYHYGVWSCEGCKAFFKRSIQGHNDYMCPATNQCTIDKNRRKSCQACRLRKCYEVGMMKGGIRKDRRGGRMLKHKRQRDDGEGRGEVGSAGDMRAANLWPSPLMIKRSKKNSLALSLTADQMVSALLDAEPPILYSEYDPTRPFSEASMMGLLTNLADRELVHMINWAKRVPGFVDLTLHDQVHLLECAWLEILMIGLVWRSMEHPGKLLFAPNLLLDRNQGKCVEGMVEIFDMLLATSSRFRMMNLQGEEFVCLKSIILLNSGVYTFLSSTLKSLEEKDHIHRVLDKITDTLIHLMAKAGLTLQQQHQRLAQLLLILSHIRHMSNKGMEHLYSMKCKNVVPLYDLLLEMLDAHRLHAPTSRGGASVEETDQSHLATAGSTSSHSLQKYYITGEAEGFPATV
Procedure, shortened: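 Fluorescence from CCF4 substrate after 2 h at room temperature gave reporter activity; cells had been exposed to compound and 0.5nM 17-beta-estradiol for 18 h at 37 C. Hill-equation fitting yielded IC50 and maximal response.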

[6] = target: Estrogen receptor (Homo sapiens) (UniProt P03372); assay: qHTS assay for small molecule agonists of estrogen receptor alpha signaling (AID 588514; calls by dose curve; further: nearly all actives have a fitted effect of over 70% in size)
Procedure, shortened: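 ER-alpha-UAS-bla GripTite HEK 293 cells in medium with 2% charcoal/dextran-treated FBS were treated with compound titrations at 37 C for 18 hrs; beta-lactamase reporter read by CCF4 fluorescence after 2 hrs at RT.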

[7] = target: Glucocorticoid receptor (Homo sapiens) (UniProt P04150); assay: qHTS assay for small molecule antagonists of glucocorticoid receptor signaling (AID 588533; active means well fitted inhibition curve with a large enough effect in the signal ratio, with a control signal flat, not every such curve was filed as active; the % refers to the signal ratio;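 further: cells stimulated with 2 nM dexamethasone as agonist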)
Chain of Glucocorticoid receptor (Homo sapiens) (P04150 whole entry, looked up): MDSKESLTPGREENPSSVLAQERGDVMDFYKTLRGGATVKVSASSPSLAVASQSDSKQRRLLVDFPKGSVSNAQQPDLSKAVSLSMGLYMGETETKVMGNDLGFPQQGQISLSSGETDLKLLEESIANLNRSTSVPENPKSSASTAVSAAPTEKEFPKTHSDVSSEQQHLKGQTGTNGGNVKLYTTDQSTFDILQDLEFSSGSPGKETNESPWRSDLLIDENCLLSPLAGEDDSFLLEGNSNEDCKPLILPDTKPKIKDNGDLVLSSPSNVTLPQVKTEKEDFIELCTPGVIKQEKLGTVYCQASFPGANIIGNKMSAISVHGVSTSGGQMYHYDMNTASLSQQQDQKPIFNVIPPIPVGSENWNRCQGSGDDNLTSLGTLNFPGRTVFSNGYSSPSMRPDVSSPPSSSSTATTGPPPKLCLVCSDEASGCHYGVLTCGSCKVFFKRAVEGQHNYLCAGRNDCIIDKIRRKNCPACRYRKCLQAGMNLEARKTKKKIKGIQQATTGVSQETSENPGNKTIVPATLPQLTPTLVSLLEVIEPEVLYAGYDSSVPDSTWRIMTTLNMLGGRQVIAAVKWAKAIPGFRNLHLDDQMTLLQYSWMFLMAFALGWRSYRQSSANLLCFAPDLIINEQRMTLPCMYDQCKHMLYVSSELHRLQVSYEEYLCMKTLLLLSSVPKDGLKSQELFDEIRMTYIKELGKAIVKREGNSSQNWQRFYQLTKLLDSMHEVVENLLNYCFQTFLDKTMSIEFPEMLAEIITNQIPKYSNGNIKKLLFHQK
Procedure, shortened: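 Antagonist-mode qHTS: compound titrations added to GRE-bla HeLa cells, then dexamethasone 2 nM final; 18 h, 37 C. CCF4 FRET fluorescence normalized to dexamethasone and DMSO; IC50 from Hill fit.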

[8] = target: Peroxisome proliferator-activated receptor delta (Homo sapiens) (UniProt Q03181); assay: qHTS assay for small molecule agonists of peroxisome proliferator-activated receptor delta signaling (AID 588534; calls by dose curve)
Chain of Peroxisome proliferator-activated receptor delta (Homo sapiens) (Q03181 whole entry, looked up): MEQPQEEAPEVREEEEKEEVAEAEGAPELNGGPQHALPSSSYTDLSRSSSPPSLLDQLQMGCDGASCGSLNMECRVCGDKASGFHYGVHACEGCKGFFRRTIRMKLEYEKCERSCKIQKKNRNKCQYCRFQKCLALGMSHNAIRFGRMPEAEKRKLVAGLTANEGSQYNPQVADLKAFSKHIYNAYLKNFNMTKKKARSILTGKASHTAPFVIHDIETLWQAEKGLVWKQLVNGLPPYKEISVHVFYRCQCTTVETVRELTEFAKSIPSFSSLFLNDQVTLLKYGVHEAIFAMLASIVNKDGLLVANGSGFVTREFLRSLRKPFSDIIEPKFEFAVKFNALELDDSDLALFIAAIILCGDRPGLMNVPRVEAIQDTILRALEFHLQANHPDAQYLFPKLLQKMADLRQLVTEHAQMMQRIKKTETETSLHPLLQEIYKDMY
Procedure, shortened: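 Cell-based beta-lactamase reporter assay run in agonist mode: cells seeded and incubated 5 hrs at 37 C, compounds added and incubated 18 hrs at 37 C. CCF4 dye fluorescence read after 2 hrs at RT; EC50 and efficacy from Hill fits.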

[9] = target: Peroxisome proliferator-activated receptor gamma (Homo sapiens) (UniProt P37231); assay: qHTS assay for small molecule agonists of peroxisome proliferator-activated receptor gamma signaling (AID 588536; active means well fitted curve in the direction sought with a large enough effect in the signal ratio, with a control signal flat, not every such curve was filed as active; the % refers to the signal ratio)
Procedure, shortened: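 Test agents, titrated, stimulated HEK293 UAS-bla cells overnight (16 h, 37 C). Substrate CCF4 was then added for two hours at room temperature before fluorescence reading.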

[10] = target: Vitamin D3 receptor (Homo sapiens) (UniProt P11473); assay: qHTS assay for small molecule agonists of vitamin D receptor signaling (AID 588543; calls by dose curve)
Chain of Vitamin D3 receptor (Homo sapiens) (P11473 whole entry, looked up): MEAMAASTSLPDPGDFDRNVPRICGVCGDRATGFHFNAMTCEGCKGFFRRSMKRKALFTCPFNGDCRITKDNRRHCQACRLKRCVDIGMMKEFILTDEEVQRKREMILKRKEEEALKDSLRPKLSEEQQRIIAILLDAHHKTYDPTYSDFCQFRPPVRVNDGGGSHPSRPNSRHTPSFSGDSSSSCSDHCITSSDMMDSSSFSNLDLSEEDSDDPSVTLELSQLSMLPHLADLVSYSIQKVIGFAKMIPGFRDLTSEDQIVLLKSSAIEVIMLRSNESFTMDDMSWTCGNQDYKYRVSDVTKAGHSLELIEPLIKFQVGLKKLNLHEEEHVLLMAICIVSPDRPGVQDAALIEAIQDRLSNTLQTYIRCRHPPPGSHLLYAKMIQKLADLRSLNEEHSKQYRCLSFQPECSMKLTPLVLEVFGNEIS
Procedure, shortened: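 Reporter cells (HEK293T, VDR-UAS-bla) were seeded in medium with 2% charcoal-stripped serum and incubated 5 h, then compounds in concentration series were added for 16 h at 37 °C. Stimulation was scaled between DMSO basal and 50 nM 1α,25-dihydroxyvitamin D3.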

[11] = target: Thyroid hormone receptor beta (Homo sapiens) (UniProt P10828); assay: qHTS assay for small molecule agonists of thyroid hormone receptor beta signaling (AID 588545; calls by dose curve)
Chain of Thyroid hormone receptor beta (Homo sapiens) (P10828 whole entry, looked up): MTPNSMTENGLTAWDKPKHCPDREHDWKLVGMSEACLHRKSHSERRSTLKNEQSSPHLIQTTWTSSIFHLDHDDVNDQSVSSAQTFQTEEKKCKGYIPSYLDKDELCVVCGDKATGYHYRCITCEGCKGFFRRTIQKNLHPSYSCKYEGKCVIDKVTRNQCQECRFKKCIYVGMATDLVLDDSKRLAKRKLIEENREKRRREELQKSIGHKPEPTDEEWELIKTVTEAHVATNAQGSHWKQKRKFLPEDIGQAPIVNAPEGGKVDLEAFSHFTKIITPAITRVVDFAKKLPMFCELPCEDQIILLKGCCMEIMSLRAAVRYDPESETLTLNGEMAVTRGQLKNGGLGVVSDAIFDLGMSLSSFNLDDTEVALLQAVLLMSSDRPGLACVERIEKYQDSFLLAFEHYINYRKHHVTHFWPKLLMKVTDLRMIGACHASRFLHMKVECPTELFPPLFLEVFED
Procedure, shortened: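 TR-UAS-bla GripTite HEK 293 cells (2500/well, medium with 2% charcoal/dextran FBS) were treated in agonist mode for 18 h at 37 C, titrated. Beta-lactamase was read by CCF4 ratio after 2 h; normalized to 10 nM T3 (100%) and DMSO, Hill-fitted for EC50 and efficacy.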

[12] = target: Thyroid hormone receptor beta (Homo sapiens) (UniProt P10828); assay: qHTS assay for small molecule antagonists of thyroid hormone receptor beta signaling (AID 588547; active means well fitted inhibition curve with a large enough effect in the signal ratio, with a control signal flat, not every such curve was filed as active; the % refers to the signal ratio;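 further: cells stimulated with 0.4 nM T3 agonist during compound exposure; series mostly up to about 77 µM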); details: TR-UAS-bla HEK293, beta-lactamase ratio, antagonist mode, 18 h
Procedure, shortened: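 TR-UAS-bla GripTite HEK293 cells in 2% charcoal/dextran FBS medium; compounds 0.59 nM to 92 uM with T3 at 0.4nM final, 18 h at 37 C. Beta-lactamase read by CCF4 fluorescence (460/530 nm); Hill fits gave IC50 and efficacy.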

[13] = target: Voltage-gated inwardly rectifying potassium channel KCNH2 (Homo sapiens) (UniProt Q12809); assay: qHTS Assay for Small Molecule Inhibitors of the Human hERG Channel Activity (AID 588834);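 further: lower thallium flux fluorescence means stronger hERG block; nearly all actives have a fitted effect of over 50% in size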; further: potency means the concentration at half of the fitted maximal effect
Chain of Voltage-gated inwardly rectifying potassium channel KCNH2 (Homo sapiens) (Q12809 whole entry, looked up): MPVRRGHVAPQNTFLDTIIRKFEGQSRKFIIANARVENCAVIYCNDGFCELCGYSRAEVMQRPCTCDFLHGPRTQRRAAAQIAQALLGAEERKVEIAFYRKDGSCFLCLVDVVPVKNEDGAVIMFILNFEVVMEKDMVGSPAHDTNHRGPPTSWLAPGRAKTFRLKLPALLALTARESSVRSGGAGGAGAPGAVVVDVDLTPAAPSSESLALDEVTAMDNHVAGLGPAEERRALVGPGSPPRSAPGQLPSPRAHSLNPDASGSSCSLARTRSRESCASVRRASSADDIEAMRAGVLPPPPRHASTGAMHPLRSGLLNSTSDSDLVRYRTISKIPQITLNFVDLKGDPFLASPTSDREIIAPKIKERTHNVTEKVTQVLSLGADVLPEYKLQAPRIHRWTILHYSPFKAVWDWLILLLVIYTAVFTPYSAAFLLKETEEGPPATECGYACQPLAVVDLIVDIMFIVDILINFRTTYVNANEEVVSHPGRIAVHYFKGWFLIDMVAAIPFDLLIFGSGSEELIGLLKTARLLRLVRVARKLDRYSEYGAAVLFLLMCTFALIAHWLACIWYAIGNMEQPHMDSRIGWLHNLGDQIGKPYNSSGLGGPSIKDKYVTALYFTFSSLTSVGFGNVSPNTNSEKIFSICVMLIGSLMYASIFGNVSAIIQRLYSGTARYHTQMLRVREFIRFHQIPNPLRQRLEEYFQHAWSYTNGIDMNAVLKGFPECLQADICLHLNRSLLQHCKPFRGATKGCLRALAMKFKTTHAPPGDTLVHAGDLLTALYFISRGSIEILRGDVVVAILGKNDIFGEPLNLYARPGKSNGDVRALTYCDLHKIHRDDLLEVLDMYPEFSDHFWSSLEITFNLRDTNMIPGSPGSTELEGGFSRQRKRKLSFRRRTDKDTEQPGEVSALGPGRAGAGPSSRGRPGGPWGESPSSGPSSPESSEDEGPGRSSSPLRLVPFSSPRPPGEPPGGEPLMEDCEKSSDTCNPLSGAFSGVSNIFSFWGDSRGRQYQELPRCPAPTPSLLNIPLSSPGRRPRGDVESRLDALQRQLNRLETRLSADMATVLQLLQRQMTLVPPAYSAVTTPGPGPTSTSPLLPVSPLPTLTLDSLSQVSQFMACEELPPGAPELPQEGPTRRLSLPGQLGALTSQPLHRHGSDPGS
Procedure, shortened: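 hERG-BacMam U2OS, 2000 cells/well; 0.7X FluxOR loading 1 hr RT dark; cpd ~10 min 37 °C; stim buffer; FDSS fluorescence 2 min @ 1 s; AC50 Hill fit.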

[14] = qHTS assay for small molecule activators of the p53 signaling pathway (AID 651743; active means well fitted activation curve with a large enough effect in the signal ratio, not every such curve was filed as active; the % refers to the signal ratio; further: series mostly up to about 92 µM); details: HCT-116 p53RE-bla, beta-lactamase FRET ratio, 16 h; activation: hits give high values
Procedure, shortened: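 HCT-116 p53RE-bla, 4,000 cells/well; 5 h settle; cpd/DMSO 16 h, 37 C; LiveBLAzer B/G 2 h RT; fluorescence intensity.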

[15] = qHTS assay for environmental chemicals that activate the Aryl hydrocarbon Receptor (AhR) signaling pathway (AID 651777); details: 1A2-DRE human hepatoma cells, luciferase, 24 h; activation: hits give high values; further: nearly all actives have a fitted effect of over 15% in size
Procedure, shortened: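 Human hepatoma 1A2-DRE cells, stably carrying a dioxin response element and CYP1A2 promoter driving luciferase, were exposed to compounds for 24 hr at 37 C and 5% CO2. Luciferase signal was then read after 30 min One-Glo at room temperature.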

[16] = target: Nuclear receptor ROR-gamma (Homo sapiens) (UniProt P51449); assay: qHTS assay for small molecule antagonists of the retinoid-related orphan receptor gamma (ROR-gamma) signaling pathway (AID 651802); further: nearly all actives have a fitted effect of over 60% in size; further: potency means the concentration at half of the fitted maximal effect
Chain of Nuclear receptor ROR-gamma (Homo sapiens) (P51449 whole entry, looked up): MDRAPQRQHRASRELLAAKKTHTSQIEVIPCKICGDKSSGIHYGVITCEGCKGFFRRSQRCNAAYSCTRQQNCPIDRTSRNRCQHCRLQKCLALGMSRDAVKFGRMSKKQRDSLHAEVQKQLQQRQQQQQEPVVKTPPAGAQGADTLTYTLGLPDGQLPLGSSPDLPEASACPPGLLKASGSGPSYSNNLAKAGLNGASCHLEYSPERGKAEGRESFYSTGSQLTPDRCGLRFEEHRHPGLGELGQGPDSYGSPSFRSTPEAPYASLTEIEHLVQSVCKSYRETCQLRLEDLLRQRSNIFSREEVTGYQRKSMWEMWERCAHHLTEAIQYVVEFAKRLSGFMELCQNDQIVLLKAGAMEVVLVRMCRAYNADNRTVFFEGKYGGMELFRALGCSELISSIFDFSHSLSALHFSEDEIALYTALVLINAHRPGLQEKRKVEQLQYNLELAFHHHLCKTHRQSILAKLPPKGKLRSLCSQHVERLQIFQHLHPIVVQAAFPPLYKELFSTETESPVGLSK
Procedure, shortened: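 CHO cells carrying TET-inducible ROR-gamma and an ROR response element–luciferase reporter were exposed to compound, then induced with doxycycline. After 16hr at 37C, luminescence was read; lower signal indicates antagonism.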

[17] = target: Bile acid receptor (Homo sapiens) (UniProt Q96RI1); assay: qHTS assay for small molecule agonists of farnesoid X receptor signaling (AID 588527; calls by dose curve; further: series mostly up to about 77 µM); details: HEK293T FXR-UAS-bla, beta-lactamase ratio, 16 h; hits give high values
Procedure, shortened: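 Read-out: beta-lactamase reporter fluorescence with CCF4 substrate in GeneBLAzer FXR-UAS-bla HEK293T cells, after 16 h compound exposure at 37 C. Response scaled between DMSO basal (0%) and chenodeoxycholic acid at 100 uM (100%).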

[18] = target: Nuclear receptor subfamily 1 group I member 2 (Rattus norvegicus) (UniProt Q9R1A7); assay: qHTS assay for small molecule activators of the rat pregnane X receptor (rPXR) signaling pathway (AID 651751; call rule not given here); details: rPXR reporter cells, luciferase (One-Glo), 24 h
Chain of Nuclear receptor subfamily 1 group I member 2 (Rattus norvegicus) (Q9R1A7 whole entry, looked up): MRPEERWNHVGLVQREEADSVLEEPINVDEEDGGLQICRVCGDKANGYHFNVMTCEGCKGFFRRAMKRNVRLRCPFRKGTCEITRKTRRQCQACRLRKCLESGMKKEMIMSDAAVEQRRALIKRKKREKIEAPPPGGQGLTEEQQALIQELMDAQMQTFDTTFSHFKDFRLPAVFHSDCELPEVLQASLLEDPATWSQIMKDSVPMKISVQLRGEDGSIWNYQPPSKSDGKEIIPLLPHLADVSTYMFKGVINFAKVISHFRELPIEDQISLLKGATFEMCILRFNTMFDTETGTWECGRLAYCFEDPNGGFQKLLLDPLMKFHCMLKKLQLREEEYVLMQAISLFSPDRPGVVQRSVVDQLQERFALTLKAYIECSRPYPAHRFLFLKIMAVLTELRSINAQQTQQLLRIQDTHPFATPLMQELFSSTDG

[19] = qHTS assay for small molecule activators of the human pregnane X receptor (PXR) signaling pathway (AID 720659; call rule not given here)
[20] = qHTS assay for small molecule agonists of the antioxidant response element (ARE) signaling pathway (AID 651741; active means well fitted activation curve with a large enough effect in the signal ratio; the % refers to the signal ratio)
Procedure, shortened: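 HepG2 ARE-bla cells plated at 2,000 cells/well and incubated 5 h at 37 C/5% CO2 received 23 nL compound in DMSO. After 16 h at 37 C, LiveBLAzer B/G FRET substrate was applied for 2 h at room temperature and fluorescence read.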

Clc1nc(Cl)nc(Nc2ccccc2Cl)n1
Potency [1]: inactive | Potency [2]: inactive | Potency [3]: inactive | Potency [4]: inactive | Potency [5]: inactive | Potency [6]: inactive | Potency [7]: inactive | outcome [8]: inactive | outcome [9]: inactive | outcome [10]: inactive | outcome [11]: inactive | activity change % (negative = inhibition) [12]: 11.4% | Potency [13]: inactive | activation [14]: -1.67% and -3.76% | activation [15]: 3.35% and 3.56% | Potency [16]: inactive

ClCBr
Potency [1]: inactive | Potency [2]: inactive | Potency [4]: inactive | Potency [5]: inactive | Potency [6]: inactive | activation [17]: -2.9% | Potency [7]: inactive | outcome [8]: inactive | outcome [9]: inactive | outcome [10]: inactive | outcome [11]: inactive | activity change % (negative = inhibition) [12]: 5.81% | Potency [13]: inactive | activation [15]: -0.711% | Potency [16]: inactive | max response [18]: 0.745% | outcome [19]: inactive

CCOP(=S)(OCC)Oc1ccc([N+](=O)[O-])cc1
Potency [1]: inactive | Potency [2]: inactive | Potency [3]: inactive | Potency [4]: inactive | Potency [7]: inactive | outcome [8]: inactive | outcome [9]: inactive | outcome [11]: inactive | activity change % (negative = inhibition) [12]: 9.15% and -8.55% | Potency [13]: 35.5 µM (active) | Potency [20]: inactive | activation [14]: -1.79% and -1.31% and 2.7% | activation [15]: 8.97% | Potency [16]: inactive

BrCCBr
Potency [2]: inactive | Potency [3]: inactive | Potency [4]: inactive | Potency [5]: inactive | Potency [6]: inactive | Potency [7]: inactive | outcome [8]: inactive | outcome [9]: inactive | outcome [10]: inactive | outcome [11]: inactive | activity change % (negative = inhibition) [12]: -9.28% | Potency [13]: inactive | Potency [20]: inactive | activation [14]: -3.11% and 0.969% | activation [15]: -1.12% and 0.568% | Potency [16]: inactive | max response [18]: 2.8% and -1.13% | outcome [19]: inactive

O=[N+]([O-])c1cccc2ccccc12
Potency [1]: inactive | Potency [2]: inactive | Potency [3]: inactive | Potency [4]: inactive | Potency [5]: inactive | Potency [6]: inactive | outcome [8]: inactive | outcome [9]: inactive | outcome [11]: inactive | activity change % (negative = inhibition) [12]: 7.72% and 4.17% | Potency [13]: inactive | activation [14]: -1.88% and -1.02% | activation [15]: 0.626% and 5.73% | Potency [16]: inactive | max response [18]: 5.16% and 1.63% | outcome [19]: inactive

CC(C)(OO)c1ccccc1
Potency [2]: inactive | Potency [4]: 31.6 µM (active) | Potency [5]: inactive | activation [17]: -0.414% and -0.341% | Potency [7]: inactive | outcome [8]: inactive | outcome [9]: inactive | outcome [10]: inactive | outcome [11]: inactive | activity change % (negative = inhibition) [12]: 14.1% and -10.7% | Potency [13]: inactive | Potency [20]: inactive | activation [14]: 0.437% and -4.93% | activation [15]: 0.536% and 0.232% | Potency [16]: 42.2 µM (active) | max response [18]: 7.13% and -0.342% | outcome [19]: inactive
